The panel holds about 79,000 compounds, 15% with a hit somewhere; the sample as a whole holds those more often. Values without a mark were called inactive. Calls of active or inactive are those of the source. Rule as the data show it: active = growth inhibition above about 70%; inactive = the rest.
Tests used:
[1] = NCI Yeast Anticancer Drug Screen. Data for the rad50 strain (AID 155);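 also: 0% = growth of vehicle-only cultures of the same strain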; details: S. cerevisiae rad50 strain growth inhibition, stronger effect = higher value
Summary of the method: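 Cells are treated with compound, grown, and their growth is then scored against vehicle-only cultures of the same repair-deficient yeast strain.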

[2] = NCI Yeast Anticancer Drug Screen. Data for the mec2-1 strain (AID 157); details: S. cerevisiae mec2-1 strain, stronger effect = higher value
Summary of the method: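 Yeast mec2-1 mutant treated with compound. Readout: growth inhibition vs vehicle controls.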

[3] = NCI Yeast Anticancer Drug Screen. Data for the sgs1 mgt1 strain (AID 161);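 also: 0% = growth of cultures given vehicle only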; details: S. cerevisiae sgs1 mgt1 strain, stronger effect = higher value
Summary of the method: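 Read-out: growth inhibition vs vehicle controls. Cells: mutant yeast strain deficient in DNA damage repair.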

[4] = NCI Yeast Anticancer Drug Screen. Data for the cln2 rad14 strain (AID 165);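 also: 0% = growth equal to vehicle treated cultures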; details: S. cerevisiae cln2 rad14 strain, stronger effect = higher value
Summary of the method: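 cln2 rad14 yeast strain; compound exposure; growth inhibition read vs vehicle controls.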

[5] = NCI Yeast Anticancer Drug Screen. Data for the bub3 strain (AID 167); details: S. cerevisiae bub3 mutant strain, stronger effect = higher value
Summary of the method: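 Part of a panel of yeast mutants defective in DNA damage repair or cell cycle regulation. Each strain is grown with compound, and inhibition is calculated relative to solvent-treated cultures.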

[6] = NCI Yeast Anticancer Drug Screen. Data for the mlh1 rad18 strain (AID 175); details: S. cerevisiae mlh1 rad18 strain growth inhibition, stronger effect = higher value
Summary of the method: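 Yeast w/ defined DNA-repair lesions; compound exposure; growth vs vehicle controls → % inhibition.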

[7] = at 5.0 µM (retest, dose inferred, filed as 0.5)
[8] = at 50.0 µM (retest, dose inferred, filed as 5.0)

SMILES | growth inhibition [1, 7] | growth inhibition [1, 8] | growth inhibition ([1]; at 50.0 µM) | growth inhibition [2, 7] | growth inhibition [2, 8] | growth inhibition ([2]; at 50.0 µM) | growth inhibition [3, 7] | growth inhibition [3, 8] | growth inhibition ([3]; at 50.0 µM) | growth inhibition [4, 7] | growth inhibition [4, 8] | growth inhibition ([4]; at 50.0 µM) | growth inhibition [5, 7] | growth inhibition [5, 8] | growth inhibition ([5]; at 50.0 µM) | growth inhibition [6, 7] | growth inhibition [6, 8] | growth inhibition ([6]; at 50.0 µM)
COC(=O)c1ccccc1C(=O)c1cc(OC)c2c(c1OC)CCCC2 | -2% | 59% | 90.8% (active) | 0% | 64% | 94.5% (active) | 5% | 63% | 75.5% (active) | -69% | 23% | 47.6% | 3% | -45% | 77% (active) | 3% | 24% | 82.9% (active)
O=C1c2ccc(O)c(O)c2C(=O)c2c(O)ccc(O)c21 | 84% (active) | 95% (active) | 73.2% (active) | 74% (active) | 95% (active) | 55.5% | 92% (active) | 95% (active) | 67.6% | 34% | 93% (active) | 56% | 85% (active) | 93% (active) | 72% (active) | 91% (active) | 95% (active) | 77.8% (active)
Cc1cc(NCCCN(C)C)c2cc3ccc4cccc5ccc(c2n1)c3c45 | 1% | 54% | 95.2% (active) | -12% | 23% | 90.4% (active) | -3% | 47% | 94.8% (active) | -2% | 25% | 63.8% | -2% | 20% | 94.5% (active) | -2% | 58% | 97.3% (active)
CCCCCCSc1nn(CCC#N)c(=O)[nH]c1=O | -1% | -36% | 96% (active) | 5% | 36% | 93.5% (active) | 1% | 40% | 91.5% (active) | 13% | 10% | 78.5% (active) | 24% | -6% | 74.8% (active) | 3% | 21% | 96.7% (active)
Nc1nc(Cl)cc(NCC2(CO)CC(CCCc3ccccc3)C2)n1 (centres undefined) | 25% | 26% | -8.3% | 10% | 7% | -6.6% | 6% | 12% | -26.5% | 13% | 12% | -1.55% | 15% | 17% | -8.75% | 23% | 22% | -48.1%
O=C1C(=O)C2CC3(CC1N2Cc1ccccc1)OCCO3 | 11% | 95% (active) | 98% (active) | -28% | 79% (active) | 96.5% (active) | 36% | 93% (active) | 96.9% (active) | 5% | 43% | 95.2% (active) | -10% | 78% (active) | 86.5% (active) | 34% | 94% (active) | 95.5% (active)
CC(C)(C)C(OC(=O)Nc1ccccc1)C(C)(C)C | -1% | 29% | -0.7% | -18% | -5% | -2.2% | 4% | 8% | -9.55% | 9% | 16% | -61.5% | -1% | 37% | 5.1% | 9% | 36% | 6.25%
Oc1ccc2ccccc2c1/C=N\Sc1ccccc1 | 11% | 99% (active) | 97.5% (active) | 18% | 99% (active) | 99.3% (active) | 15% | 99% (active) | 98.5% (active) | 7% | 99% (active) | 41% | -2% | 99% (active) | 98.1% (active) | 6% | 99% (active) | 99% (active)
Cc1c(-c2ccccc2)ccnc1/C=N/NC(=S)Nc1ccccc1 | 1% | 39% | 89.2% (active) | 1% | 31% | 94% (active) | 4% | 88% (active) | 95.1% (active) | 1% | 23% | 92.1% (active) | -2% | 49% | 95.7% (active) | -5% | 59% | 93.8% (active)
O=C1C(Cl)=C(Nc2ccc(S(=O)(=O)O)cc2)C(=O)c2ccccc21 | 23% | 99% (active) | 99.5% (active) | 33% | 100% (active) | 99.6% (active) | 35% | 100% (active) | 99.6% (active) | 12% | 99% (active) | 99.3% (active) | 74% (active) | 99% (active) | 99.5% (active) | 26% | 99% (active) | 99.4% (active)
Cn1cc(NC(=O)c2cc(NC(=O)CCCCCCC(=O)Nc3cc(C(=O)Nc4cc(C(=O)NCCC(=N)N)n(C)c4)n(C)c3)cn2C)cc1C(=O)NCCC(=N)N | 87% (active) | 98% (active) | 91.8% (active) | 89% (active) | 99% (active) | 93.8% (active) | 82% (active) | 99% (active) | 93% (active) | 44% | 95% (active) | 91.3% (active) | 92% (active) | 98% (active) | 92.2% (active) | 90% (active) | 98% (active) | 92.2% (active)
Clc1ccc(SCCN2CCN(CCSc3ccc(Cl)cc3)CC2)cc1 | 76% (active) | 98% (active) | 83.2% (active) | 79% (active) | 99% (active) | 77.9% (active) | 92% (active) | 99% (active) | 94.2% (active) | 54% | 98% (active) | 86.9% (active) | 85% (active) | 99% (active) | 92.1% (active) | 88% (active) | 99% (active) | 96.6% (active)
COc1cccc2c1C(=O)c1c(O)c3c(c(O)c1C2=O)C[C@@](O)(C(C)=O)C[C@@H]3OC1CC(N(CCO)Cc2ccccc2)C(O)C(C)O1 (some centres undefined) | 97% (active) | 99% (active) | 91.2% (active) | 99% (active) | 100% (active) | 91.3% (active) | 95% (active) | 99% (active) | 91.5% (active) | 90% (active) | 97% (active) | 90.8% (active) | 98% (active) | 99% (active) | 89.4% (active) | 95% (active) | 99% (active) | 90.8% (active)
CC(C)C(=O)c1ccc([N+](=O)[O-])o1 | 2% | 97% (active) | 98.8% (active) | 11% | 97% (active) | 99% (active) | 8% | 96% (active) | 97.7% (active) | -3% | 99% (active) | 97.3% (active) | 1% | 97% (active) | 99.1% (active) | 6% | 98% (active) | 98.5% (active)
Clc1ccc(OCCC(Cn2ccnc2)c2ccc(Cl)cc2Cl)c(Cl)c1 (centres undefined) | 94% (active) | 98% (active) | 66% | 91% (active) | 99% (active) | 55.9% | 94% (active) | 98% (active) | 58.2% | 86% (active) | 97% (active) | 64% | 93% (active) | 98% (active) | 48.1% | 90% (active) | 98% (active) | 55.7%
C#CCOC(=O)Nc1nc2ccc(SC#N)cc2s1 | 9% | 90% (active) | 97.8% (active) | -5% | 87% (active) | 96.8% (active) | 3% | 98% (active) | 97.7% (active) | 0% | 92% (active) | 96.4% (active) | 14% | 90% (active) | 97.6% (active) | 4% | 96% (active) | 97.2% (active)
O=c1[nH]c2cc(Cl)ccc2nc1/C=C(\O)c1ccc(N2CCN(c3ccc(/C(O)=C/c4nc5ccc(Cl)cc5[nH]c4=O)cc3)CC2)cc1 | 10% | 12% | 95.8% (active) | 0% | 19% | 96.3% (active) | -3% | -12% | 94.2% (active) | 17% | -10% | 90.8% (active) | 19% | -15% | 94.5% (active) | -25% | -7% | 94.2% (active)
CNC(=O)N(C1=NCC(C)S1)c1ccc(C)c(C)c1 (centres undefined) | -13% | 97% (active) | 63.9% | -21% | 98% (active) | 74.9% (active) | -36% | 95% (active) | 71.8% (active) | -17% | 76% (active) | 57.2% | -22% | 98% (active) | 79.2% (active) | -17% | 89% (active) | 69%
